# Test results from PubChem BioAssay.
# Several values for one entry are separate records, joined by “and”; a condition that tells them apart may be missing. Equal values may be shown once. Records with an inconclusive call do not appear. For some assays here: Entries with a potency or affinity are not part of this list. Activity calls are given as the source filed them. Unless noted, the rule behind the calls is not given here.
# Tests used:
# [1] = blockers of polyQ-driven CASP3 activation – cell-based (AID 1583); details: polyglutamine-induced caspase-3 activation, cell assay; stronger effect = higher value;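 tested at 10 µM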
# [2] = restoration of touch response, mutant HTT neurons – whole organism, C. elegans mechanosensory neurons, N-terminal huntingtin (AID 1599); details: C. elegans polyQ-huntingtin mechanosensory neurons, stronger effect = higher value
# [3] = glutamate transport activators, MN-1 cells, MN-1 cell line (AID 1612); details: MN-1 motor neuron cells, stronger effect = higher value;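 note: tested at 1 µM final; 0% = mean of DMSO vehicle wells on each plate; positive means more glutamate uptake than control and negative means less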
# [4] = GFP-Q80 aggregate reduction, neuronal-like cells, cell-based, NGF-treated PC12, GFPQ80 (AID 1614); details: PC12 NGF-treated GFP-polyQ80 inclusion reduction;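 note: lower means fewer inclusions and 0 means no inclusions at all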
# [5] = 75Q-TubH aggregate inhibition, S. cerevisiae, yeast (AID 1616); details: S. cerevisiae 75Q-TubH polyglutamine aggregation suppression; stronger effect = higher value
# [6] = compounds altering circadian rhythm period length – cell-based, LOPAC library, luminescence reporter (AID 2774); details: circadian reporter cells, at 7 µM, actives lie on both sides;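 note: values are relative to mean of DMSO wells on each plate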
# [7] = test system: Hepatitis C virus NS3 helicase; assay: blockers of NS3h binding to ssDNA – biochemical, fluorescence polarization, LOPAC1280 library, primary screen (AID 687035; in the data active = inhibition above about 37%); details: Purified HCV NS3 helicase, Cy5-dT15 ssDNA binding fluorescence polarization; stronger effect = higher value; concentration not given here
# [8] = compounds altering Cy5-DNA-NS3h complex signal – biochemical, LOPAC1280, artefact control for HCV NS3 helicase inhibitor project (AID 687037); details: Cy5-DNA-NS3h complex fluorescence interference counterscreen
# [9] = test system: Aerobactin synthetase IucA (Klebsiella pneumoniae, hypervirulent); assay: biochemical IucA inhibition screen of LOPAC library by absorbance (AID 1346212); details: IucA enzyme assay, absorbance (OD) readout; stronger effect = lower value;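 tested at 8 µM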;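 note: 100% = no compound wells and 0% = no enzyme wells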
# [10] = blockers of cellular phospholipid synthesis – cell-based, LOPAC library, screen 4, primary screen (AID 1347384); details: animal cells, phospholipid biosynthesis inhibition screen; at 10 µM
# [11] = compounds altering viability of human ES cells (AID 493140); details: human embryonic stem cell survival screen; stronger effect = higher value;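 note: cells exposed to compounds for four days before counting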
# [12] = target: ATP-dependent translocase ABCB1 (Homo sapiens) (UniProt P08183); assay: P-glycoprotein substrate transport blockade – cell-based (AID 377; in the data active = fluorescence slope change above about 50%); details: MDR1-expressing cells, fluorescent substrate accumulation slope; stronger effect = higher value; concentration not given here
# ATP-dependent translocase ABCB1 (Homo sapiens), sequence (P08183 whole entry, looked up): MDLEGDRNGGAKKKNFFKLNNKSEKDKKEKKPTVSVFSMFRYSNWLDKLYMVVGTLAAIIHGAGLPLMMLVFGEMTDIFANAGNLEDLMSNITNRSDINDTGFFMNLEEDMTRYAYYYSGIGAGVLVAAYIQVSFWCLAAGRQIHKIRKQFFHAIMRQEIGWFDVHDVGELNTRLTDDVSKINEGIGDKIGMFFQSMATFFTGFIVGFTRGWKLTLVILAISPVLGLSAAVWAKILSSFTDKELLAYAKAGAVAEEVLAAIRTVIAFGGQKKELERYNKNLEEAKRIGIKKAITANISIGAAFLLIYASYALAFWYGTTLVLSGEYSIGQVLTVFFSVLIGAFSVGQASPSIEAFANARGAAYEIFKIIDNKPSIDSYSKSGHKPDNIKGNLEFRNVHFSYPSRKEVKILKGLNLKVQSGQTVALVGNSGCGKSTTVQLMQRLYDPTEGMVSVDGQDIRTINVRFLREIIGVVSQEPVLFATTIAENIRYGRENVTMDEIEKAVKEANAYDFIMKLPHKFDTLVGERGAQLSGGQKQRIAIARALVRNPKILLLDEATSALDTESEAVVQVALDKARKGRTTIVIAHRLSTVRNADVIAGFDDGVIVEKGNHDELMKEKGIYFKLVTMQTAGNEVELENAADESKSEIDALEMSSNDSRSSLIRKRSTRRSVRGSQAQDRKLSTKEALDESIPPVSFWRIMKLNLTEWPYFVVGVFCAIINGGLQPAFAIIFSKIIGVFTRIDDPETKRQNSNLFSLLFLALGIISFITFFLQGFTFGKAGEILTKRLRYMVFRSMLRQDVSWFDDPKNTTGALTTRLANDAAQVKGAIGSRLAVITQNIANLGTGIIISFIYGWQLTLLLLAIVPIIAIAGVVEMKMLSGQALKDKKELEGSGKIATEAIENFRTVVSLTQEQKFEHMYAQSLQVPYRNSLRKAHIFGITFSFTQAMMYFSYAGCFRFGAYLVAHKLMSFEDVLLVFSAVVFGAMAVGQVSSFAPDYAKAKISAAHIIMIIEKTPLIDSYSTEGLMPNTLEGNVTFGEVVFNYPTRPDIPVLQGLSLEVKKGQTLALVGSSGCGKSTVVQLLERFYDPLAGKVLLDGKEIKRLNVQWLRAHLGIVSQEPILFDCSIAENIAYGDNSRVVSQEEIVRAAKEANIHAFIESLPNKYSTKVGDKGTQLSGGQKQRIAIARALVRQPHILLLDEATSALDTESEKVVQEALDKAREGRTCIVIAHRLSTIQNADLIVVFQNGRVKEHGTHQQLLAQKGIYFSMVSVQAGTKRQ
# [13] = modulation of C. elegans fzo-1 (AID 1259413);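 note: fzo-1 mutant C. elegans worms in liquid wells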; details: C. elegans fzo-1 modulator screen, mean read-out; stronger effect = higher value
# F380Y = assay: BK channel mutant inhibitors and activators – cell-based, U2OS BacMam, thallium flux, beta subunits, selectivity assay, profiling panel (AID 1259406;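 active = thallium flux through the channel raised or lowered by more than 3 SD from vehicle-only wells, actives on both sides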;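 note: initial slope of Thallos dye fluorescence rise after thallium is added; log ratio against the mean of 0.3% DMSO vehicle wells on the same plate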); details: U2OS BacMam BK variants, at 30 µM
# F380Y/beta2Delta = assay: as above; details: U2OS BacMam BK variants, at 30 µM
# R275C = assay: as above; details: U2OS BacMam BK variants, at 30 µM
# R275C/beta1 = assay: as above; details: U2OS BacMam BK variants, at 30 µM
# R275C/beta2Delta = assay: as above; details: U2OS BacMam BK variants, at 30 µM
# [14] = growth inhibition, single agents and combos, ICB984, cell-based, cisplatin or BGB combos, synergistic combos for chromothripsis tumors (AID 1671451); details: ICB984 medulloblastoma cells, drug combinations, stronger effect = higher value;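 note: cells exposed for 96 hours before readout; 0% = vehicle DMSO and 100% = killing by high DMSO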
compound,measurement,setting,value
CC(C)(C)NCC(O)c1ccccc1Cl (stereo not drawn),inhibition,[1],4.55%
same,rescue above control,[2],-6.12
same,glutamate uptake change,[3],2.34%
same,inclusion score,[4],2
same,aggregation suppression score,[5],1.28
same,period change,[6],-0.125 h (inactive)
same,inhibition,[7],-4% (inactive)
same,fluorescence ratio (interference),[8],1 (inactive)
same,remaining activity,[9],113% (inactive)
same,outcome,[10],inactive
COc1ccc(OC)c(C(O)C(C)N)c1 (stereo not drawn),period change,[6],0.08 h (inactive)
same,survival,[11],3.58 (inactive)
same,inhibition,[7],-2% (inactive)
same,fluorescence ratio (interference),[8],1 (inactive)
same,remaining activity,[9],112% (inactive)
same,outcome,[10],inactive
CN(C)[C@@H]1C(=O)C(C(N)=O)=C(O)[C@@]2(O)C(=O)C3=C(O)c4c(O)cccc4[C@@](C)(O)[C@H]3[C@H](O)[C@@H]12,fluorescence slope change,[12],60.8% (active)
same,inhibition,[1],-0.04%
same,rescue above control,[2],-1.64
same,glutamate uptake change,[3],-6.56%
same,inclusion score,[4],1
same,aggregation suppression score,[5],0.502
same,survival,[11],14.3 (inactive)
same,mean signal,[13],260 (inactive)
same,log fold change Tl+ flux,F380Y,0.018 (inactive)
same,log fold change Tl+ flux,F380Y/beta2Delta,-0.0529 (inactive)
same,log fold change Tl+ flux,R275C,-0.057 (inactive)
same,log fold change Tl+ flux,R275C/beta1,0.0468 (inactive)
same,log fold change Tl+ flux,R275C/beta2Delta,-0.0649 (inactive)
CC(CCc1ccccc1)NC(C)C(O)c1ccc(O)cc1 (stereo not drawn),inhibition,[1],5.61%
same,rescue above control,[2],1.38
same,glutamate uptake change,[3],-2.97%
same,inclusion score,[4],2
same,aggregation suppression score,[5],1.46
same,period change,[6],0.06 h (inactive)
same,inhibition,[7],-5% (inactive)
same,fluorescence ratio (interference),[8],0.9 (inactive)
same,remaining activity,[9],104% (inactive)
same,outcome,[10],inactive
CCC1(C2=NCCN2)Cc2ccccc2O1 (stereo not drawn),period change,[6],0.07 h (inactive)
same,inhibition,[7],-1% (inactive)
same,fluorescence ratio (interference),[8],1 (inactive)
same,remaining activity,[9],82.2% (inactive)
same,outcome,[10],inactive
Clc1ccc(COC(Cn2ccnc2)c2ccc(Cl)cc2Cl)cc1 (stereo not drawn),fluorescence slope change,[12],66.2% (active)
same,inhibition,[1],55.1%
same,glutamate uptake change,[3],16.9%
same,aggregation suppression score,[5],0.0462
same,survival,[11],50.1 (inactive)
same,mean signal,[13],173 (inactive)
same,log fold change Tl+ flux,F380Y,-0.0888 (inactive)
same,log fold change Tl+ flux,F380Y/beta2Delta,-0.182 (active)
same,log fold change Tl+ flux,R275C,-0.00134 (inactive)
same,log fold change Tl+ flux,R275C/beta1,0.0779 (inactive)
same,log fold change Tl+ flux,R275C/beta2Delta,0.0329 (inactive)
CCCC(C)(COC(N)=O)COC(=O)NC(C)C (stereo not drawn),fluorescence slope change,[12],52.8% (active)
same,inhibition,[1],17.5%
same,rescue above control,[2],0.33
same,glutamate uptake change,[3],3.53%
same,inclusion score,[4],2
same,aggregation suppression score,[5],1.4
same,period change,[6],0.065 h (inactive)
same,survival,[11],11.2 (inactive)
same,inhibition,[7],-1% (inactive)
same,fluorescence ratio (interference),[8],1 (inactive)
same,mean signal,[13],258 (inactive)
same,remaining activity,[9],106% (inactive)
same,log fold change Tl+ flux,F380Y,0.0133 (inactive)
same,log fold change Tl+ flux,F380Y/beta2Delta,-0.0375 (inactive)
same,log fold change Tl+ flux,R275C,0.0157 (inactive)
same,log fold change Tl+ flux,R275C/beta1,0.044 (inactive)
same,log fold change Tl+ flux,R275C/beta2Delta,0.0245 (inactive)
CN1C(=O)CCS(=O)(=O)C1c1ccc(Cl)cc1 (stereo not drawn),fluorescence slope change,[12],29.1% (inactive)
same,inhibition,[1],11.3%
same,rescue above control,[2],10
same,glutamate uptake change,[3],3.58%
same,inclusion score,[4],2
same,aggregation suppression score,[5],1.17
same,period change,[6],0.08 h (inactive)
same,survival,[11],8 (inactive)
same,inhibition,[7],0% (inactive)
same,fluorescence ratio (interference),[8],1 (inactive)
same,remaining activity,[9],93.8% (inactive)
same,outcome,[10],inactive
NCC(O)c1ccc(O)cc1 (stereo not drawn),inhibition,[1],-11.8%
same,rescue above control,[2],-6.97
same,glutamate uptake change,[3],-13.3%
same,inclusion score,[4],2
same,aggregation suppression score,[5],0.97
same,period change,[6],-0.025 h (inactive)
same,survival,[11],5.08 (inactive)
same,inhibition,[7],-4% (inactive)
same,fluorescence ratio (interference),[8],1 (inactive)
same,outcome,[10],inactive
O=c1[nH]c2ccccc2n1C1CCN(CCCC(c2ccc(F)cc2)c2ccc(F)cc2)CC1,fluorescence slope change,[12],147% (active)
same,inhibition,[1],13.8%
same,rescue above control,[2],6.31
same,glutamate uptake change,[3],15.9%
same,aggregation suppression score,[5],1.1
same,period change,[6],0.045 h (inactive)
same,survival,[11],4.67 (inactive)
same,inhibition,[7],-3% (inactive)
same,fluorescence ratio (interference),[8],1 (inactive)
same,remaining activity,[9],122% (inactive)
same,outcome,[10],inactive
CC(Cc1ccc(O)cc1)NCC(O)c1cc(O)cc(O)c1 (stereo not drawn),fluorescence slope change,[12],108% (active)
same,inhibition,[1],7.8%
same,rescue above control,[2],3.16
same,glutamate uptake change,[3],0.39%
same,inclusion score,[4],2
same,aggregation suppression score,[5],1.23
same,period change,[6],0.005 h (inactive)
same,survival,[11],36.6 (inactive)
same,inhibition,[7],-3% (inactive)
same,fluorescence ratio (interference),[8],1 (inactive)
same,remaining activity,[9],91.6% (inactive)
same,outcome,[10],inactive
O=c1[nH]c2ccccc2n1CCCN1CCC(n2c(=O)[nH]c3cc(Cl)ccc32)CC1,period change,[6],-0.195 h (inactive)
same,survival,[11],7.33 (inactive)
same,inhibition,[7],-3% (inactive)
same,fluorescence ratio (interference),[8],1 (inactive)
same,remaining activity,[9],105% (inactive)
same,outcome,[10],inactive
NCCc1ccc(O)cc1,inhibition,[1],-15.4%
same,rescue above control,[2],-11.7
same,glutamate uptake change,[3],-2.56%
same,inclusion score,[4],2
same,aggregation suppression score,[5],1.19
same,period change,[6],0.035 h (inactive)
same,inhibition,[7],-3% (inactive)
same,fluorescence ratio (interference),[8],1 (inactive)
same,remaining activity,[9],98.4% (inactive)
same,outcome,[10],inactive
Clc1ccc(CO/N=C(\Cn2ccnc2)c2ccc(Cl)cc2Cl)c(Cl)c1,mean signal,[13],187 (inactive)
O=P1(N(CCCl)CCCl)NCCCO1 (stereo not drawn),inhibition,[1],-14.8%
same,rescue above control,[2],-5.6
same,glutamate uptake change,[3],-7.13%
same,inclusion score,[4],2
same,aggregation suppression score,[5],1.14
same,period change,[6],0.185 h (inactive)
same,inhibition,[7],-3% (inactive)
same,fluorescence ratio (interference),[8],1 (inactive)
same,mean signal,[13],262 (inactive)
same,remaining activity,[9],112% (inactive)
same,outcome,[10],inactive
same,inhibition,"[14]; BGB IC20 combo, at 0.005 µM",-3.81% and -12.8%
same,inhibition,"[14]; BGB IC40 combo, at 0.005 µM",-4.33% and -15%
same,inhibition,"[14]; BGB IC40 combo, at 0.05 µM",-3.91% and -28.7%
same,inhibition,[14]; at 0.5 µM,-31.6% (inactive) and -25.4% (inactive)
same,inhibition,"[14]; cisplatin combo, at 0.05 µM",-7.65% and -28.7%
same,inhibition,"[14]; cisplatin combo, at 0.5 µM",-40.7% and -25.4%
same,inhibition,"[14]; cisplatin combo, at 5 µM",-21.7% and -28.6%
same,inhibition,"[14]; measured here: 5 uM single agent, at 5 µM",6.31% and -15%
same,log fold change Tl+ flux,F380Y,-0.0772 (inactive)
same,log fold change Tl+ flux,F380Y/beta2Delta,-0.037 (inactive)
same,log fold change Tl+ flux,R275C,-0.0233 (inactive)
same,log fold change Tl+ flux,R275C/beta1,0.00892 (inactive)
same,log fold change Tl+ flux,R275C/beta2Delta,-0.0421 (inactive)
